The test has as its system SYK. The following applies: Compound Concentration (nM):1000.
For the molecule `COc1cc(C=NNc2ncnc3c2cnn3-c2ccccc2)ccc1O` [GW513184X], the “Percent Control” value came out at 38%.
Turning to `CCS(=O)(=O)c1ccc(OC)c(Nc2ncc(-c3cccc(OC)c3)o2)c1` [GW580509X], the “Percent Control” value is recorded as 96%.
Consider `Cl.O=C(Nc1ccc(Oc2ccc3[nH]c(NC(=O)c4ccco4)nc3c2)cc1)Nc1cc(C(F)(F)F)ccc1F` [GW683134A], for which the “Percent Control” value is recorded as 100%.
The figure for `CN1CCN(C(=O)c2ccc(NC(=O)Nc3ccc(N(C)c4ccnc(Nc5ccc(CS(C)(=O)=O)cc5)n4)cc3)cc2)CC1.Cl` [GW830263A] is 34%.
For the molecule `COc1cc(N2CCN(C(C)C)CC2)ccc1Nc1nc(Nc2ccc(F)cc2C(=O)NC[C@@H](O)CO)c2cc[nH]c2n1` [GSK1392956A], the “Percent Control” value was 92%.
Take `C[C@@H](Oc1cc(-n2cnc3ccc(OC4CCN(C)CC4)cc32)sc1C(N)=O)c1ccccc1Cl` [GSK579289A]: the “Percent Control” value amounted to 100%.
Consider `COc1ccc2cc(-c3c(-c4ccncc4)nc(-c4ccc(S(C)(=O)=O)cc4C)n3C)ccc2c1` [SB-633825], for which the “Percent Control” value is recorded as 78%.
For the molecule `COC(=O)Nc1nc2ccc(Oc3ccc(NC(=O)Nc4cc(C(F)(F)F)ccc4F)cc3)cc2s1.Cl` [GW693917A], the “Percent Control” value was 98%.
As to `CN(C)CCNC(=O)Nc1ccc(N(C)c2ccnc(Nc3ccc(CS(C)(=O)=O)cc3)n2)cc1.Cl` [GW830900A], the “Percent Control” value worked out at 97%.
For `COc1cc(/C=N/Nc2ncnc3[nH]ncc23)ccc1O` [GW578748X], the “Percent Control” value is recorded as 51%.
The figure for `COc1cc2ncn(-c3cc(O[C@H](C)c4ccccc4Cl)c(C(N)=O)s3)c2cc1OC` [GSK237701A] is 78%.

These data come from paper PMC7826789 (International Journal of Molecular Sciences, 2021).
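Also: KINOMEscan scanMAX binding as percent activity remaining versus control; lower means stronger binding.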
